Compound activity deposited in PubChem by National Center for Advancing Translational Sciences (NCATS).
The full list was thinned out, with hits kept by preference.
TbPYK inhibitor – inhibitors of Trypanosoma brucei pyruvate kinase; TbPYK enzyme, Kinase-Glo Plus ATP luminescence, 45 min; 410,000 tested, 0.12% active; Q57TT1; Potency, µM (highest dose often 76.8 µM), hits mostly inhibitors; also: nearly all actives have a fitted effect of over 50% in size
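Enzyme and substrate buffer are dispensed first and compound is pin-transferred. ADP at 130 uM final then starts the reaction, which runs 45 min at room temperature. Detection reagent is added for 10 min before luminescence is imaged.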
Giardia FBPA inh – inhibitors of Giardia lamblia fructose-1,6-bisphosphate aldolase; purified Giardia FBPA; A8B2U2; Potency, µM (titrated, usually from 59.6 µM), hits mostly inhibitors; 290,000 tested, 0.71% active; also: nearly all actives have a fitted effect of over 55% in size
Target sequence (A8B2U2 whole entry, looked up): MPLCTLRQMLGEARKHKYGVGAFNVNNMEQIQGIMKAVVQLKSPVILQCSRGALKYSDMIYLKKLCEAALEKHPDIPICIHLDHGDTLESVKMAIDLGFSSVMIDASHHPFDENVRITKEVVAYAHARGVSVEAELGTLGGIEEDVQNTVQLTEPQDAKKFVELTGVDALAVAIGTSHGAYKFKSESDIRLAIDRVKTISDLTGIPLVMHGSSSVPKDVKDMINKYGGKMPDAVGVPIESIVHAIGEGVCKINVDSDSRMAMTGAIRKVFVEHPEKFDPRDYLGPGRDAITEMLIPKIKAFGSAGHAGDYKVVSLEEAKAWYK
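Giardia FBPA (40 nM reagent) was preincubated 10 min at RT with compound (up to 57.5 uM final), then substrate plus GAPDH/TPI/NAD/arsenate coupling system with diaphorase/resazurin was added; resorufin fluorescence (525/598 nm) was read after 20 min.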
Shiga inhibitor – inhibitors of Shiga toxin in Vero cells. Vero cells, Shiga toxin protein synthesis inhibition reporter. inhibition, % at 38.7 µM. 290,000 tested, 9.2% active; in the data active = inhibition mostly above about 28%, no sharp cut-off; inactive = mostly below about 43%
Sm TGR inh – S. mansoni TGR enzyme inhibition; Q962Y6; purified TGR, DTNB reduction, TNB absorbance 405 nm; Potency, µM (top dose mostly 114 µM), actives largely listed as inhibitors; 360,000 tested, 3% active; also: nearly all actives have a fitted effect of over 60% in size
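First, TGR (20 nM dispensed) and NADPH were mixed with compound. Second, a 15 min room-temperature incubation followed. Third, further NADPH and then DTNB were added to start the reaction. Finally, TNB absorbance was monitored kinetically.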
LmPK inh – LmPK (Leishmania mexicana) enzyme inhibition; 290,000 tested, 0.37% active; purified LmPK, Kinase-Glo ATP luminescence, 1 h; Q27686; Potency, µM (series often up to 57.5 µM), most hits filed as inhibitors
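0.1 nM LmPK, 0.5 mM PEP, 0.1 mM ADP; 50 mM imidazole pH 7.2, 7 mM MgCl2, 50 mM KCl; 1 h RT. Kinase-Glo luminescence readout, normalized to no-enzyme (full inhibition) and uninhibited wells.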
Cycloheximide cs – counter-screen hit for Shiga toxin inhibitors, cycloheximide; 300,000 tested, 12% active; max response, %; AID 2314; cell reporter, cycloheximide protein synthesis inhibition counterscreen; in the data active = max response mostly above about 13%, no sharp cut-off; inactive = mostly below about 14%; also: read at 38.3 µM for the half of the compounds with a filed dose
A number is an active result; 0 = inactive; ? = inconclusive; - = no result given; [ ] = dose if it differs, or a comment. Unless noted, calls follow the shape of the dose curve; as a rule, active = well fitted curve in the direction sought with a large enough effect; inconclusive = small, poorly fitted or top-dose-only effect, or another doubt; inactive = no such curve, though single readings can be large; an effect the other way counts as inactive or inconclusive.

SMILES	TbPYK inhibitor	Giardia FBPA inh	Shiga inhibitor	Sm TGR inh	LmPK inh	Cycloheximide cs
CC(=O)NC12CC3CC(C1)CC(C(=O)OCC(=O)Nc1c(F)cccc1F)(C3)C2	0	-	-	0	-	-
Cc1ccc(C2=CSC3=NCCN23)c(C)c1	?	0	0	0	0	0
O=C(CCC(=O)NCCCc1ccccc1)NCCCc1ccccc1	0	0	0	0	0	0
c1ccc2c(c1)cnc1ccccc12	0	0	0	0	0	24
CN(C)c1ccc(C(=O)Nc2ccc(CN3CCS(=O)(=O)CC3)cc2)cc1	0	0	0	0	0	35.8
O=C(O)/C=C\C(=O)NCc1ccccc1	0	0	0	0	0	0
Cc1cc([N+](=O)[O-])ccc1NC(=O)c1cccc(NC(=O)C(C)C)c1	0	0	107.9	0	0	15.5
Cc1ccc(CN2CCC(CNC(=O)c3ccc(NC(=O)C4=CSCCO4)cc3)CC2)cc1	0	-	0	0	0	0
Cc1cccc(NC(=O)/C=C/c2ccc(Cl)cc2)n1	0	0	65.4	0	0	35.1
Cc1ccc2c(C)c(C(=O)N(Cc3ccc(N(C)C)cc3)Cc3ccco3)oc2c1C	0	-	-	0	-	-
CCOC(=O)/C(C#N)=C\C=C1C=CN(C)C=C1	0	0	62.8	0	0	35.1
CCn1cc2nc(SCC(=O)Nc3cc(OC)cc(OC)c3)n(Cc3ccc(Cl)cc3)c(=O)c2n1	0	-	-	0	-	-
C/C(=N\NC(=O)c1ccccc1N)c1ccc(NC(=O)Cc2ccccc2)cc1	0	0	65	0	0	36
CCOCCCNC(=S)Nc1ccc(S(N)(=O)=O)cc1	0	0	0	?	0	0
COc1ccc(-n2c(C)cc(/C=C3\SC(=O)NC3=O)c2C)cc1	0	0	58.3	0	0	41.6
Cc1cc(C(=O)O)c(C)n1-c1ccccc1	0	0	0	0	0	0
Oc1ccccc1-c1nnc(COc2ccc(Cl)cc2Cl)o1	0	0	74	0	0	45
Cc1cc(C(C2C(=O)CC(C)(C)CC2=O)C2C(=O)CC(C)(C)CC2=O)cc(C)c1OC(F)F	0	0	0	32µM	0	0
COc1ccc(OCC(=O)Nc2cccc(OC)c2)cc1	0	0	103.2	0	0	42.3
Cc1cc(SCC(=O)c2cccc([N+](=O)[O-])c2)nc(=O)[nH]1	0	-	80.1	?	0	34.6
COc1ccc(-c2nnnn2CCc2ccccc2)cc1	0	0	0	0	0	19
COc1ccc(NC(=O)CCOc2ccccc2)c(OC)c1	0	0	0	0	0	20
CC(C)CCN1C(=O)c2ccccc2CC1(C)C(=O)NC1CCC(C)CC1 (stereo not drawn)	0	-	-	0	-	-
O=C(Nc1ccc(N2CCOCC2)cc1)c1c(F)cccc1Cl	0	0	0	0	0	0
Cc1cc(C)cc(NC(=O)C2CCCN(c3ncccn3)C2)c1 (stereo not drawn)	0	-	0	0	0	11.5
SMILES	TbPYK inhibitor	Giardia FBPA inh	Shiga inhibitor	Sm TGR inh	LmPK inh	Cycloheximide cs
Cc1cccc(C)c1NC(=O)c1nc(S(=O)(=O)Cc2ccccc2)ncc1Cl	0	-	40	13µM	0	16
COc1ccc2c(c1)cc1c(=O)n(CC(=O)NC3CC3)nc(C)n12	0	-	-	0	-	-
CC(C)N1CCc2c(sc(NC(=O)CCS(=O)(=O)c3ccccc3)c2C#N)C1	0	0	0	14.1µM	0	0
CCOC(=O)C1(Cc2ccccc2C)CCCN(Cc2cc(OC)c(O)c(OC)c2)C1 (stereo not drawn)	0	?	38	4.5µM	0	13
O=C(N/N=C/c1ccsc1)c1ccccn1	0	0	70.1	0	0	27.6
COc1ccc(F)cc1C(=O)C1CCCN(Cc2cnc(C)s2)C1 (stereo not drawn)	0	0	0	0	0	0
Cc1cc(C)n(-c2nc(NCc3cccnc3)c3c4c(sc3n2)COC(C)(C)C4)n1	0	0	0	?	0	22.0
CCN1CCN(C(=O)c2cc3c(=O)n4ccccc4nc3s2)CC1	0	0	0	0	0	0
O=C(CSc1n[nH]c(-c2ccccc2)n1)c1ccccc1	0	0	71	0	0	52
CC(C)C(=O)Nc1nnc2n1CCS2	0	-	-	0	-	-
CC(C)(C)N1C(=O)c2ccccc2NC(=O)N1Cc1ccccc1	0	0	0	0	0	0
O=C(Nc1cccc(Cl)c1)NC1CC2CCC1C2 (stereo not drawn)	0	0	-	0	0	23
COc1ccc(OCc2nc3ccccc3n2Cc2ccccc2Cl)cc1	0	-	-	0	-	-
CSc1ccc(CCNC(=O)CCCn2c(=O)c3cccn3c3ccccc32)cc1	0	-	-	0	-	-
Clc1ccccc1OCc1nc(-c2ccc(Br)o2)no1	0	0	70.3	0	0	53.7
O=C(CSC1CS(=O)(=O)c2cc([N+](=O)[O-])ccc21)NNC(=O)c1ccc(Cl)cc1 (stereo not drawn)	0	0	0	16µM	0	0
COC(=O)COc1cccc(-n2cnnn2)c1	0	0	0	0	0	0
Cc1ccc(CNC(=O)C2CC3Cn4c(nc5ccccc54)C3N2C)o1 (stereo not drawn)	0	-	-	35µM	-	-
COc1ccc2nc(Nc3nc(C)c(C(C)=O)s3)sc2c1	0	?	108.1	0	0	55.0
CCCCOc1ccc(C(O)(CC)CCN2CCOCC2)cc1 (stereo not drawn)	0	0	0	20µM	0	0
COc1ccc(-c2csc(N(Cc3ccco3)C(=O)c3cccs3)n2)cc1	0	0	57	13µM	0	22
Cc1ccccc1-c1nnc(SCC(=O)N2CCCc3ccccc32)o1	0	-	-	0	-	-
COc1ccc2nc(SCc3ccccc3C)nc(C)c2c1	0	0	0	0	0	12
COc1ccc(/C=C/C(=O)C(C(N)=O)=C2SCCS2)cc1	0	0	49	0	0	31
COc1cc(C(C)=O)ccc1Oc1ncnc2c1cnn2-c1cccc(Cl)c1	0	0	0	0	0	0
SMILES	TbPYK inhibitor	Giardia FBPA inh	Shiga inhibitor	Sm TGR inh	LmPK inh	Cycloheximide cs
CC(C)(C)N1C(=O)[C@H]2[C@H]3[C@H](O)[C@H](O)C/C(=N/OC[C@@H](O)COCc4ccco4)[C@@H]3CC[C@@H]2C1=O	-	0[12.9 µM]	-	-	-	-
O=C(Nc1nc(-c2ccc(Cl)s2)cs1)c1cccs1	0	0	98	0	0	30
COC(=O)[C@@H]1C[C@@H]2CC[C@@H](O)C[C@@H]2N1CC1CCCCC1	-	0	-	-	-	-
O=C(COc1ncnc2ccccc12)Nc1cc([N+](=O)[O-])ccc1F	0	0	0	0	0	0
COc1ccc(N2CCN(C(=O)CCCC(=O)c3ccccc3)CC2)cc1	0	0	0	0	0	0
CC(=O)Nc1cccc(C)c1	0	-	-	0	-	-
COc1ccccc1CNC(=O)C1CCC(CNS(=O)(=O)c2ccc3c(c2)CCCC(=O)N3)CC1 (stereo not drawn)	0	-	-	0	-	-
COc1ccc2[nH]cc(C(=O)CN3CCCCC3)c2c1	0	0	0	0	0	27
COc1ccc(-c2cc(C)no2)cc1S(=O)(=O)NC1CCC(C)CC1 (stereo not drawn)	0[15.4 µM]	-	-	0	-	-
